Compounds without any hit were thinned out: in the full panel of roughly 83,000, 20% have a hit.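 Plates (96-well) were seeded with cells, treated with compound at one concentration, and incubated for 48 hours before percent growth was determined.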 Active and inactive are the calls of the source. How the source made its calls: active means growth percent below 10; inactive means the rest.
Key:
Assay in all cases: NCI-60 one-dose screen, 48 h (100 = growth as untreated, 0 = no growth, -100 = all killed)
Conditions in all cases: 10 µM unless noted
NCI-H23 lung = tested on: NCI-H23 lung
NCI-H226 lung = tested on: NCI-H226 lung
NCI-H322M lung = tested on: NCI-H322M lung
HOP-62 NSCLC = tested on: HOP-62 NSCLC
NCI-H460 lung = tested on: NCI-H460 lung
HOP-92 NSCLC = tested on: HOP-92 NSCLC
NCI-H522 lung = tested on: NCI-H522 lung
A549/ATCC NSCLC = tested on: A549/ATCC NSCLC
786-0 renal = tested on: 786-0 renal
COLO 205 colon = tested on: COLO 205 colon
DU-145 prostate = tested on: DU-145 prostate
K-562 leukemia = tested on: K-562 leukemia
MALME-3M melanoma = tested on: MALME-3M melanoma
MDA-MB-231 breast = tested on: MDA-MB-231 breast
RXF 393 renal = tested on: RXF 393 renal
SF-268 CNS = tested on: SF-268 CNS
SF-295 CNS = tested on: SF-295 CNS
SF-539 CNS = tested on: SF-539 CNS
UACC-257 melanoma = tested on: UACC-257 melanoma
M14 melanoma = tested on: M14 melanoma

Measured: growth

COc1cc([C@@H]2c3cc4c(cc3C(OC3O[C@@H]5COC(C)O[C@H]5[C@H](O)[C@H]3O)C3COC(=O)[C@@H]32)OCO4)cc(OC)c1O (stereo not given in full)
active: HOP-62 NSCLC -9.99% | NCI-H460 lung 7.32% | 786-0 renal -13.1% | SF-295 CNS -10.4% | SF-539 CNS -5.44% | M14 melanoma 4.19%
inactive: NCI-H23 lung 14.3% | NCI-H226 lung 33.1% | NCI-H322M lung 115% | HOP-92 NSCLC 63.5% | NCI-H522 lung 24.3% | A549/ATCC NSCLC 29.7% | COLO 205 colon 60.6% | DU-145 prostate 15.9% | K-562 leukemia 30.5% | MALME-3M melanoma 40.2% | MDA-MB-231 breast 78.3% | RXF 393 renal 28.9% | SF-268 CNS 23.9% | UACC-257 melanoma 51.2%

COc1cc(NC(C)CCCN2C(=O)c3ccccc3C2=O)c2nccc(C)c2c1OC (stereo not given)
inactive: NCI-H23 lung 90.1% | NCI-H226 lung 94.1% | NCI-H322M lung 102% | HOP-62 NSCLC 103% | NCI-H460 lung 108% | HOP-92 NSCLC 60.1% | NCI-H522 lung 75.2% | A549/ATCC NSCLC 93.9% | 786-0 renal 94.2% | COLO 205 colon 131% | DU-145 prostate 124% | K-562 leukemia 60.9% | MALME-3M melanoma 81.2% | MDA-MB-231 breast 84.7% | RXF 393 renal 106% | SF-268 CNS 104% | SF-295 CNS 119% | SF-539 CNS 119% | UACC-257 melanoma 106% | M14 melanoma 135%

Cc1cn(C2CC(N=[N+]=[N-])C(COP(=O)(O)OP(=O)(O)OP(=O)(O)O)O2)c(=O)[nH]c1=O (stereo not given)
inactive: NCI-H23 lung 94.7% | NCI-H226 lung 115% | NCI-H322M lung 102% | HOP-62 NSCLC 94.1% | NCI-H460 lung 82.4% | HOP-92 NSCLC 50.9% | NCI-H522 lung 92.9% | A549/ATCC NSCLC 146% | 786-0 renal 95.2% | COLO 205 colon 119% | DU-145 prostate 114% | K-562 leukemia 83.5% | MALME-3M melanoma 87.9% | MDA-MB-231 breast 118% | RXF 393 renal 127% | SF-268 CNS 103% | SF-295 CNS 80.7% | SF-539 CNS 114% | UACC-257 melanoma 108% | M14 melanoma 57.7%

C/C(=N\N=C1/SCC(=O)N1c1ccccc1)c1ccco1
inactive: NCI-H23 lung 99.4% | NCI-H226 lung 124% | NCI-H322M lung 89.8% | HOP-62 NSCLC 137% | NCI-H460 lung 123% | HOP-92 NSCLC 63.3% | NCI-H522 lung 75.4% | A549/ATCC NSCLC 114% | 786-0 renal 52% | COLO 205 colon 130% | DU-145 prostate 119% | K-562 leukemia 96.4% | MALME-3M melanoma 82.1% | MDA-MB-231 breast 93.2% | RXF 393 renal 112% | SF-268 CNS 91.6% | SF-295 CNS 98.3% | SF-539 CNS 118% | UACC-257 melanoma 118% | M14 melanoma 176%

Nn1c(SCC(=O)Nc2cc(Cl)c(Cl)cc2Cl)nnc1-c1cc(F)c(Cl)cc1Cl
inactive: NCI-H23 lung 103% | NCI-H226 lung 138% | NCI-H322M lung 105% | HOP-62 NSCLC 91.3% | NCI-H460 lung 110% | HOP-92 NSCLC 75.8% | NCI-H522 lung 90.9% | A549/ATCC NSCLC 106% | 786-0 renal 98.4% | COLO 205 colon 106% | DU-145 prostate 113% | K-562 leukemia 90.2% | MALME-3M melanoma 121% | MDA-MB-231 breast 127% | RXF 393 renal 151% | SF-268 CNS 110% | SF-295 CNS 109% | SF-539 CNS 108% | UACC-257 melanoma 108% | M14 melanoma 96.7%

COc1cc(-c2nc3ccccc3s2)ccc1OCc1nc2n(n1)S(=O)(=O)c1ccccc1N2C
inactive: NCI-H23 lung 92.7% | NCI-H226 lung 101% | NCI-H322M lung 68.9% | HOP-62 NSCLC 46.1% | NCI-H460 lung 101% | NCI-H522 lung 60.7% | A549/ATCC NSCLC 91.1% | 786-0 renal 62.1% | COLO 205 colon 102% | DU-145 prostate 87.7% | K-562 leukemia 71.1% | MALME-3M melanoma 39.4% | MDA-MB-231 breast 84.6% | RXF 393 renal 58.3% | SF-268 CNS 94.4% | SF-295 CNS 61.3% | SF-539 CNS 52.4% | UACC-257 melanoma 104% | M14 melanoma 76.8%
active: HOP-92 NSCLC 1.17%

O=C(NCCNc1nccc(-c2c(-c3cccc(O)c3)nc3sccn23)n1)c1ccc(N2CCOCC2)c(C(F)(F)F)c1
active: MALME-3M melanoma -4.27%
inactive: NCI-H23 lung 85.4% | NCI-H226 lung 69.5% | NCI-H322M lung 102% | HOP-62 NSCLC 96.7% | NCI-H460 lung 66.9% | HOP-92 NSCLC 38.9% | NCI-H522 lung 74.4% | A549/ATCC NSCLC 64.1% | 786-0 renal 60.1% | COLO 205 colon 43.4% | DU-145 prostate 94.9% | K-562 leukemia 63% | MDA-MB-231 breast 64.9% | RXF 393 renal 57.6% | SF-268 CNS 79.1% | SF-295 CNS 67.5% | SF-539 CNS 77.8% | UACC-257 melanoma 15.8% | M14 melanoma 19.1%

Nc1nc(Cl)cc(NCc2ccc(CNc3cc(Cl)nc(N)n3)cc2)n1
inactive: NCI-H23 lung 75.7% | NCI-H226 lung 70.8% | NCI-H322M lung 102% | HOP-62 NSCLC 48.8% | NCI-H460 lung 115% | HOP-92 NSCLC 92.9% | NCI-H522 lung 49.8% | A549/ATCC NSCLC 87.2% | 786-0 renal 101% | COLO 205 colon 103% | DU-145 prostate 96.4% | K-562 leukemia 47.8% | MALME-3M melanoma 182% | MDA-MB-231 breast 83.1% | RXF 393 renal 90.9% | SF-268 CNS 98.2% | SF-295 CNS 105% | SF-539 CNS 87.3% | UACC-257 melanoma 96% | M14 melanoma 133%

C[C@H]1C=C(C[C@@H](O)CCCCCCCCCC[C@@H](O)[C@H]2CCC(=O)O2)C(=O)O1
inactive: NCI-H23 lung 95.5% | NCI-H226 lung 96.5% | NCI-H322M lung 94.2% | HOP-62 NSCLC 109% | NCI-H460 lung 113% | HOP-92 NSCLC 68% | NCI-H522 lung 73.3% | A549/ATCC NSCLC 110% | 786-0 renal 96.8% | COLO 205 colon 92.5% | DU-145 prostate 112% | K-562 leukemia 83.5% | MALME-3M melanoma 122% | MDA-MB-231 breast 102% | RXF 393 renal 100% | SF-268 CNS 115% | SF-295 CNS 109% | SF-539 CNS 92.5% | UACC-257 melanoma 102% | M14 melanoma 101%

C=C1C(=O)O[C@H]2[C@H]1CC/C(C(=O)NCCOCCOCC(=O)Nc1ccc(OC)c(C(N)=O)c1O)=C\CC[C@@]1(C)O[C@@H]21
inactive: NCI-H23 lung 97.7% | NCI-H226 lung 80.7% | NCI-H322M lung 94.2% | HOP-62 NSCLC 91.8% | NCI-H460 lung 106% | HOP-92 NSCLC 92.5% | NCI-H522 lung 26.1% | A549/ATCC NSCLC 84.4% | 786-0 renal 94.3% | COLO 205 colon 73.7% | DU-145 prostate 101% | K-562 leukemia 82.6% | MALME-3M melanoma 86.9% | MDA-MB-231 breast 100% | RXF 393 renal 59.6% | SF-268 CNS 89.4% | SF-295 CNS 104% | SF-539 CNS 90.7% | UACC-257 melanoma 69.4% | M14 melanoma 99.3%

CNCCCOc1c(Br)cc(CCNC(=O)/C(Cc2ccc(OC)c(Br)c2)=N/O)cc1Br
active: COLO 205 colon -58.6% | K-562 leukemia -21.6% | MALME-3M melanoma 1.79% | UACC-257 melanoma 4.02% | M14 melanoma -55.9%
inactive: NCI-H23 lung 62.7% | NCI-H226 lung 77.3% | NCI-H322M lung 70.3% | HOP-62 NSCLC 67.5% | NCI-H460 lung 15.8% | HOP-92 NSCLC 40.9% | NCI-H522 lung 29.3% | A549/ATCC NSCLC 49.7% | 786-0 renal 40.6% | DU-145 prostate 61.2% | MDA-MB-231 breast 26.8% | RXF 393 renal 45.3% | SF-268 CNS 53% | SF-295 CNS 19.8% | SF-539 CNS 32.1%

COc1ccc(CCNC=O)cc1OC
inactive: NCI-H23 lung 101% | NCI-H226 lung 89.1% | NCI-H322M lung 96.4% | HOP-62 NSCLC 107% | NCI-H460 lung 102% | HOP-92 NSCLC 93.4% | NCI-H522 lung 131% | A549/ATCC NSCLC 107% | 786-0 renal 99.2% | COLO 205 colon 96.3% | DU-145 prostate 102% | K-562 leukemia 115% | MALME-3M melanoma 90% | MDA-MB-231 breast 112% | RXF 393 renal 87.9% | SF-268 CNS 104% | SF-295 CNS 103% | SF-539 CNS 91.5% | UACC-257 melanoma 108% | M14 melanoma 100%

COc1ccc(/C=C/C(=O)c2ccc(NC(=O)CSc3nnc(-c4cc(OC)c(OC)c(OC)c4)o3)cc2)cc1
active: NCI-H23 lung -17% | HOP-92 NSCLC -55.4% | NCI-H522 lung -76.4% | A549/ATCC NSCLC 7.85% | 786-0 renal -58.4% | COLO 205 colon -61.1% | DU-145 prostate 4.04% | K-562 leukemia -52.2% | MALME-3M melanoma -70.7% | MDA-MB-231 breast -80.7% | RXF 393 renal -84.3% | SF-268 CNS -76.7% | SF-539 CNS -90.3% | M14 melanoma -60.1%
inactive: NCI-H226 lung 12.9% | NCI-H322M lung 20.2% | HOP-62 NSCLC 43.8% | NCI-H460 lung 14.5% | SF-295 CNS 57.6% | UACC-257 melanoma 40.1%

N#CC(C#N)=C(C#N)c1c[nH]c2ccccc12
inactive: NCI-H23 lung 87.4% | NCI-H226 lung 78.4% | NCI-H322M lung 110% | HOP-62 NSCLC 81.2% | NCI-H460 lung 92.8% | HOP-92 NSCLC 41.2% | NCI-H522 lung 57.4% | A549/ATCC NSCLC 80.4% | 786-0 renal 82.4% | COLO 205 colon 73.8% | DU-145 prostate 88% | K-562 leukemia 91.3% | MALME-3M melanoma 86.1% | MDA-MB-231 breast 84.8% | RXF 393 renal 88.2% | SF-268 CNS 90.7% | SF-295 CNS 103% | SF-539 CNS 80.4% | UACC-257 melanoma 85.2% | M14 melanoma 79.7%

Reference: PubChem BioAssay (NCI)
